For some of these results: Entries with a potency or affinity are not part of this list. Calls of active or inactive are those of the source.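 Rule for the calls, unless noted: active = membrane potential signal rise above negative control mean plus 3 SD in both duplicates, also active in the earlier TRPC4 screen; inactive = the rest.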
Tests used:
[1] = tested on: TRPC4 beta (transient receptor potential cation channel C4), mouse; assay: activators of mouse TRPC4 channel, confirmation, cell-based, Fluo4 calcium, HEK293 TRPC4beta/mu-opioid, duplicates, 10 µM (AID 2426;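 active = fluorescence ratio normalized to control raised more than 50% in primary screen plus both repeat runs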); details: Fluo4 calcium fluorescence, at 10 µM; active compounds read high
[2] = tested on: transient receptor potential cation channel C4 beta (TRPC4), mouse; assay: activators of mouse TRPC4 channel, confirmation, cell-based, second round, Fluo4, HEK293 TRPC4beta/mu-opioid, 1 µM (AID 2461;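 active = primary screen active and over 50% activation in each of two duplicate runs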); details: Fluo4 calcium fluorescence, at 1 µM; active compounds read high
[3] = tested on: TRPC4 (transient receptor potential cation channel C4 beta), mouse; assay: positive allosteric modulators of mouse TRPC4, confirmation, cell-based, second round, Fluo-4, HEK293 TRPC4beta/mu-opioid, 1 µM (AID 2554;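 active = primary screen hit whose fluorescence ratio, in both repeats, exceeds the weak agonist control mean by 3 SD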); details: DAMGO EC20, Fluo-4 calcium flux, at 1 µM; active compounds read high
[4] = tested on: TRPC4 beta (transient receptor potential cation channel C4), mouse; assay: positive allosteric modulators of mouse TRPC4, confirmation, cell-based, Fluo-4, HEK293 TRPC4beta/mu-opioid (AID 2555;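 active = primary screen hit whose calcium fluorescence ratio, in both repeats, exceeds the weak agonist control mean by 3 SD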); details: DAMGO EC20, Fluo-4 calcium flux, at 10 µM; active compounds read high
[5] = target: Short transient receptor potential channel 4 (Mus musculus) (UniProt Q9QUQ5); assay: inhibitors of mouse TRPC4 channel, confirmation, cell-based, Fluo4, HEK293 TRPC4beta/mu-opioid (AID 2636;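 active = calcium signal cut by more than 3 SD below the full-agonist control yet still positive, in both repeats and the earlier primary screen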); details: DAMGO, Fluo4 calcium flux, at 10 µM; active compounds read high
[6] = target: Short transient receptor potential channel 4 (Mus musculus) (UniProt Q9QUQ5); assay: inhibitors of mouse TRPC4 channel, confirmation, cell-based, second round, Fluo4, HEK293 TRPC4beta/mu-opioid, 1 µM (AID 2637;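 active = calcium signal ratio cut to more than 3 SD under the fully stimulated control mean yet still positive, in both repeats and the primary screen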;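 for inhibition: percent of integrated ratio relative to wells lacking test compound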); details: Fluo4 calcium flux, DAMGO, at 1 µM; active compounds read high
[7] = target: Short transient receptor potential channel 4 (Mus musculus) (UniProt Q9QUQ5); assay: mouse TRPC4 channel activators, dose response, cell-based, HEK293 TRPC4/mu-opioid, Fluo-4 calcium (AID 434937;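 active = primary screen activator hit with a dose response curve and TRPC4 channel activation at any tested dose; inactive = no activation, no dose response, or not a primary hit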)
[8] = target: Short transient receptor potential channel 4 (Mus musculus) (UniProt Q9QUQ5); assay: TRPC4 positive allosteric modulators, dose response, cell-based, HEK293 TRPC4/mu-opioid, Fluo-4 calcium, EC20 DAMGO (AID 434941;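 active = earlier screen potentiator hit that boosts the TRPC4 ion channel at some dose, with a dose response; inactive = no potentiation, no dose response, or not a prior hit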;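 note: calcium entry triggered by an EC20 dose of DAMGO at the co-expressed mu-opioid receptor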)
[9] = target: Short transient receptor potential channel 4 (Mus musculus) (UniProt Q9QUQ5); assay: mouse TRPC4 channel inhibitors, dose response, cell-based, HEK293 TRPC4/mu-opioid, Fluo-4 calcium (AID 434942;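 active = primary screen inhibitor hit that blocks the TRPC4 channel at some tested dose, yielding a dose curve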)
[10] = target: Short transient receptor potential channel 6 (Mus musculus) (UniProt Q61143); assay: inhibition of mouse TRPC6 channel, confirmation, selectivity assay for TRPC4 inhibitor project, cell-based, HEK293, membrane potential dye, duplicate (AID 434948;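 active = active in primary screen and both duplicates, each dropping signal beyond three positive-control SD with fluorescence still positive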); details: HEK293 TRPC6, membrane potential dye fluorescence, at 10 µM; inhibition: active compounds read high, stimulated with maximal-effect acetylcholine unless noted; outcome: stimulated with maximal-effect acetylcholine unless noted
[11] = target: Short transient receptor potential channel 6 (Mus musculus) (UniProt Q61143); assay: activation of mouse TRPC6 channel, confirmation, selectivity assay for TRPC4 activator project, cell-based, HEK293, membrane potential dye, duplicate (AID 434950); details: HEK293 TRPC6, membrane potential fluorescence, at 10 µM; active compounds read high
[12] = target: Short transient receptor potential channel 6 (Mus musculus) (UniProt Q61143); assay: TRPC6 potentiation by TRPC4 potentiator hits, confirmation, selectivity assay for TRPC4 potentiator project, HEK293 cells, membrane potential dye, duplicate (AID 434952;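 active = compound raising the membrane signal above positive-control mean plus 3 SD in both repeats, and a primary screen hit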); details: HEK293 TRPC6, membrane potential dye fluorescence, at 10 µM; maximal acetylcholine added after compound unless noted
[13] = target: Short transient receptor potential channel 4 (Mus musculus) (UniProt Q9QUQ5); assay: calcium flux activators in TRPC4/5HT1a cells, counter-screen for TRPC4 activator project, cell-based, second counter screen, HEK293 TRPC4/5HT1a, Fluo-4 (AID 434977;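 active = calcium signal rise above buffer-control mean plus 5 SD in both duplicates, and also a hit in the primary screen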); details: Fluo-4 calcium flux, at 10 µM; active compounds read high
[14] = calcium flux inhibitors in TRPC4/5HT1a cells, confirmation, counter-screen for TRPC4 inhibitor project, cell-based, second counter screen, HEK293 TRPC4/5HT1a, Fluo-4 (AID 434978;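 active = primary screen active whose calcium signal fell more than 3 SD beyond the full-serotonin control mean in both duplicate plates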;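 for outcome: serotonin given first at submaximal then at maximal dose after compound preincubation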); details: Fluo-4 calcium flux, at 10 µM; inhibition: active compounds read high, serotonin added to trigger calcium flux unless noted; outcome: serotonin added to trigger calcium flux unless noted
[15] = tested on: TRPC4 (mouse), co-expressed with 5HT1a in HEK293; assay: calcium flux potentiators in TRPC4/5HT1a cells, confirmation, counter-screen for TRPC4 potentiator project, cell-based, second counter screen, HEK293 TRPC4/5HT1a, Fluo-4 (AID 434979;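 active = signal rise over 3 SD above mean of control wells given weak agonist, in both repeats and first screen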); details: Fluo-4 calcium flux, at 10 µM; outcome: serotonin added at its EC20 dose unless noted; potentiation: active compounds read high, serotonin added at its EC20 dose unless noted
[16] = calcium flux activation in mu-opioid HEK293 cells, confirmation, counter-screen for TRPC4 activator project, cell-based, HEK293 mu-opioid receptor line (AID 449723;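 active = hit in primary screen, with calcium signal over 5 SD above buffer well mean in both duplicates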;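 note: counter screen cells carry the mu-opioid receptor alone and lack TRPC4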); details: Fluo-4 calcium fluorescence, at 10 µM; active compounds read high
[17] = calcium flux enhancement in mu-opioid HEK293 cells, confirmation, counter-screen for TRPC4 allosteric potentiator project, cell-based, HEK293 mu-opioid receptor line (AID 449724;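 active = calcium signal rise more than 3 SD above the low-dose agonist control mean, in both duplicate plates and the primary screen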); details: Fluo-4 calcium flux, at 10 µM; compound added before EC20 DAMGO stimulus unless noted

Sequence of Short transient receptor potential channel 6 (Mus musculus) (Q61143 whole entry, looked up): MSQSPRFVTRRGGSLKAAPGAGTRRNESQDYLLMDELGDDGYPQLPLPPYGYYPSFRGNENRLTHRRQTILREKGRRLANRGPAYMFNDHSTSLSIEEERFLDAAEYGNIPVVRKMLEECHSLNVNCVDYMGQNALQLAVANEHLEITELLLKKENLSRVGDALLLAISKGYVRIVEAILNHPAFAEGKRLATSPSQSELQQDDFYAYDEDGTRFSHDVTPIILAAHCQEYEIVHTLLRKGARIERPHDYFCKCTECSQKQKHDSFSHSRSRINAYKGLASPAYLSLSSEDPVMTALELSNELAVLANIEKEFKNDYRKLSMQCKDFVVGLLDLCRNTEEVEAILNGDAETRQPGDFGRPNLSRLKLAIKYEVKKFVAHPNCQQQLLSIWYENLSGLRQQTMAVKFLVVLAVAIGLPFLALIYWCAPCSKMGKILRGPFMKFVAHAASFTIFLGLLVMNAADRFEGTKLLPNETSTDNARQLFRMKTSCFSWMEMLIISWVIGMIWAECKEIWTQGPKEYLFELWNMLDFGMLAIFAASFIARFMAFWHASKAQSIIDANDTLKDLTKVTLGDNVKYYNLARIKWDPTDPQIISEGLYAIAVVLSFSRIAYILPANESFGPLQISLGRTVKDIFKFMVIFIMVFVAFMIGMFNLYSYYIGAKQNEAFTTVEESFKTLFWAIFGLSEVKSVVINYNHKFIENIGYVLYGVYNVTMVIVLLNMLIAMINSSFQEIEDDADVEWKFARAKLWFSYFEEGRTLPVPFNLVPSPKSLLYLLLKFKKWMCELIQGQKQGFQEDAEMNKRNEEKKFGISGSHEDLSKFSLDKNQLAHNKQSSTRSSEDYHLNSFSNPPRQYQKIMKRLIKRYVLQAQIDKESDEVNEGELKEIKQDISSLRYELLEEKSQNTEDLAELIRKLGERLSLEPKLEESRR
Sequence of Short transient receptor potential channel 4 (Mus musculus) (Q9QUQ5 whole entry, looked up): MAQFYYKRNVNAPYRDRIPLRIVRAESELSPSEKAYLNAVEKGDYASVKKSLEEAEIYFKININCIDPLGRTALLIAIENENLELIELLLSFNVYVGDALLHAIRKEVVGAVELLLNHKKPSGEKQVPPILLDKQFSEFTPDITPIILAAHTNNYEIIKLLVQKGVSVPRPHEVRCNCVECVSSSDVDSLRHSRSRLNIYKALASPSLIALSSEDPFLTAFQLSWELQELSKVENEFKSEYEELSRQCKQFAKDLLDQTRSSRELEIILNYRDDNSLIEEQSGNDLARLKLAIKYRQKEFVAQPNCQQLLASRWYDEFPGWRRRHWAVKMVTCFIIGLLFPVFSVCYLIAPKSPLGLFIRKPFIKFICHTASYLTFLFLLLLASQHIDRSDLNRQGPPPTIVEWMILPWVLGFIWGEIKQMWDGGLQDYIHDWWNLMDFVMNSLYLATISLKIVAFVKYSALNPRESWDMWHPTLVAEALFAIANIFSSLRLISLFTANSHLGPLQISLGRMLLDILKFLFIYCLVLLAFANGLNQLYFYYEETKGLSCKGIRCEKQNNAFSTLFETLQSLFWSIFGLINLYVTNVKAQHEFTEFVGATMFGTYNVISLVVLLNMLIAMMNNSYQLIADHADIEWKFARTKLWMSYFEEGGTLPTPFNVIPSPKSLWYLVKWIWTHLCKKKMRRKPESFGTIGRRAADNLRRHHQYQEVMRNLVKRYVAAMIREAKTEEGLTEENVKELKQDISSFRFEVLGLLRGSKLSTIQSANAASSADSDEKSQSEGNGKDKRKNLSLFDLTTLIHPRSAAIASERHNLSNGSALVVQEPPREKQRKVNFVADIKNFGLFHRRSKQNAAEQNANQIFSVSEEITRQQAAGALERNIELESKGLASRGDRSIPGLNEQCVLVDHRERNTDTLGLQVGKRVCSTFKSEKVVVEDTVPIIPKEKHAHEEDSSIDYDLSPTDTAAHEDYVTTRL

CCN(CC)P(=O)(/C=C(\Cl)c1ccccc1)/C=C(\Cl)c1ccccc1
inactive: outcome [1] | outcome [2] | outcome [4] | outcome [5] | outcome [6] | outcome [7] | outcome [8] | outcome [9] | outcome [10] | outcome [11] | outcome [12] | outcome [13] | outcome [14] | outcome [15] | outcome [16] | outcome [17]
active: potentiation [3] 7%

CC(Cc1ccccc1Sc1ccccc1O)N(C)C (stereo unspecified)
active: inhibition [5] 99% | inhibition [6] 70% | inhibition [10] 50.5% | inhibition [14] 33%
inactive: outcome [1] | outcome [2] | outcome [3] | outcome [4] | outcome [7] | outcome [8] | outcome [11] | outcome [12] | outcome [13] | outcome [15] | outcome [16] | outcome [17]

O=C(CN1CCCC1)Nc1ccc(Cl)cc1C(=O)c1ccccc1
active: inhibition [5] 90% | inhibition [14] 21.8%
inactive: outcome [1] | outcome [2] | outcome [3] | outcome [4] | outcome [6] | outcome [7] | outcome [8] | outcome [10] | outcome [11] | outcome [12] | outcome [13] | outcome [15] | outcome [16] | outcome [17]

COc1ccc(Br)cc1CN1CCN(C(=O)Cc2ccccc2)CC1
inactive: outcome [1] | outcome [2] | outcome [3] | outcome [4] | outcome [6] | outcome [7] | outcome [8] | outcome [10] | outcome [11] | outcome [12] | outcome [13] | outcome [15] | outcome [16] | outcome [17]
active: inhibition [5] 89% | inhibition [14] 20.6%

O=C(c1ccc(Cl)cc1)C1CCCN(C2CCSCC2)C1 (stereo unspecified)
inactive: outcome [1] | outcome [2] | outcome [3] | outcome [4] | outcome [7] | outcome [8] | outcome [10] | outcome [11] | outcome [12] | outcome [13] | outcome [15] | outcome [16] | outcome [17]
active: inhibition [5] 86% | inhibition [6] 64% | inhibition [14] 31.4%

CCOC(=O)C1(c2ccccc2)CCN(CC(=O)Nc2ccc(C)cc2)CC1
active: inhibition [5] 80%
inactive: outcome [1] | outcome [2] | outcome [3] | outcome [4] | outcome [6] | outcome [7] | outcome [8] | outcome [10] inactive [setting not given] | outcome [11] | outcome [12] inactive [setting not given] | outcome [13] | outcome [14] inactive [setting not given] | outcome [15] inactive [setting not given] | outcome [16] | outcome [17] inactive [setting not given]

CCc1nccc2c1[nH]c1ccccc12
inactive: outcome [1] | outcome [2] | outcome [3] | outcome [4] | outcome [7] | outcome [8] | outcome [10] | outcome [11] | outcome [12] | outcome [13] | outcome [15] | outcome [16] | outcome [17]
active: inhibition [5] 93% | inhibition [6] 63% | inhibition [14] 9.99%

O=C(c1cccc(C(F)(F)F)c1)C1CCCN(Cc2ccccc2O)C1 (stereo unspecified)
inactive: outcome [1] | outcome [2] | outcome [3] | outcome [4] | outcome [6] | outcome [7] | outcome [8] | outcome [10] | outcome [11] | outcome [12] | outcome [13] | outcome [15] | outcome [16] | outcome [17]
active: inhibition [5] 87% | inhibition [14] 24.6%

COc1ccc2[nH]cc(CCN(C)C)c2c1
inactive: outcome [1] | outcome [2] | outcome [4] | outcome [5] | outcome [6] | outcome [7] | outcome [9] | outcome [10] inactive [setting not given] | outcome [11] | outcome [12] inactive [setting not given] | outcome [13] | outcome [14] inactive [setting not given] | outcome [15] inactive [setting not given] | outcome [16] | outcome [17] inactive [setting not given]
active: potentiation [3] 7%

CCOC(=O)C1(CCc2ccccc2)CCN(Cc2cccc3c2OCO3)CC1
inactive: outcome [1] | outcome [2] | outcome [3] | outcome [4] | outcome [6] | outcome [7] | outcome [8] | outcome [10] | outcome [11] | outcome [12] | outcome [13] | outcome [14] | outcome [15] | outcome [16] | outcome [17]
active: inhibition [5] 102%

CCC1=Nc2cc(C(=O)N3CCC4(CC3)OCCO4)ccc2Sc2ccc(C)cc21
inactive: outcome [1] | outcome [2] | outcome [3] | outcome [4] | outcome [6] | outcome [7] | outcome [8] | outcome [10] inactive [setting not given] | outcome [11] | outcome [12] inactive [setting not given] | outcome [13] | outcome [14] inactive [setting not given] | outcome [15] inactive [setting not given] | outcome [16] | outcome [17] inactive [setting not given]
active: inhibition [5] 74%

CC(=O)OC1(c2ccccc2)CCN(C2CCCCC2)CC1C (stereo unspecified)
active: inhibition [5] 91%
inactive: outcome [1] | outcome [2] | outcome [3] | outcome [4] | outcome [6] | outcome [7] | outcome [8] | outcome [10] inactive [setting not given] | outcome [11] | outcome [12] inactive [setting not given] | outcome [13] | outcome [14] inactive [setting not given] | outcome [15] inactive [setting not given] | outcome [16] | outcome [17] inactive [setting not given]

CCOC(=O)C1(CCc2ccccc2)CCN(Cc2ccco2)CC1
active: inhibition [5] 94%
inactive: outcome [1] | outcome [2] | outcome [3] | outcome [4] | outcome [6] | outcome [7] | outcome [8] | outcome [10] | outcome [11] | outcome [12] | outcome [13] | outcome [14] | outcome [15] | outcome [16] | outcome [17]

CCN1CC2C3CCC(C)(O3)C2C1 (stereo unspecified)
inactive: outcome [1] | outcome [2] | outcome [3] | outcome [4] | outcome [5] | outcome [6] | outcome [7] | outcome [8] | outcome [9] | outcome [10] | outcome [11] | outcome [12] | outcome [13] | outcome [14] | outcome [15] | outcome [16] | outcome [17]
